Screens from PubChem BioAssay.
Cardio protect: myocardial damage modulation in H9c2 cells; H9c2 cardiomyocytes, H2O2 injury protection, ATPLite, 2 h; protection from H2O2 cell death, % at 20 µM; 0.63% of 360,000 active; AID 588492;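 active means compounds giving at least 50% protection of heart cells from peroxide-induced death in the single-dose screen, raw or plate-pattern-corrected value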;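 further: 0% = DMSO wells with peroxide and 100% = DMSO wells without peroxide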
TAG inh: triacylglycerol accumulation inhibition; inhibition, % at 12.5 µM; 0.66% of 230,000 active; H9c2 cells, Nile Red lipid (TAG) fluorescence; cells loaded with 200 µM oleic acid; AID 651582;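 active means pattern-corrected inhibition of lipid staining of at least 50% with the nuclear-stain viability signal not falling by more than 50%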;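 further: 0% = DMSO wells and 100% = triacsin C control wells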
hiPSC survival: hiPSC single-cell survival enhancement; ATPlite luminescence; 100% = ROCK inhibitor wells, 0% = DMSO; survival enhancement, % at 20 µM; 0.044% of 360,000 active; in the data active means survival enhancement above about 18%;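 further: cells exposed to compounds for 16 hours before the ATP read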
CRFR2-BP ag: agonists of human CRF-binding protein/CRF-R2 receptor complex; HEK293 CRF-R2/CRF-BP, calcium dye fluorescence (FLIPR); percent of saturating CRF peptide response; activation, % at 13.2 µM; 0.46% of 350,000 active; AID 588473;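 active means activation of at least 50%, plus an integration ratio under a set limit after plate pattern correction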;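 further: plate controls were neutral control wells without compound for no effect and CRF at EC100 for full effect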
CRFR2-BP antag: CRF-BP/CRF-R2 complex antagonism; HEK293 CRF-R2/CRF-BP, CRF-induced calcium fluorescence; inhibition, % at 11.8 µM; 0.59% of 350,000 active;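 active means inhibition of the ligand-induced calcium signal above about 50% at the single tested concentration, limit read from the data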
SKN-1 inh: C. elegans SKN-1 inhibition; C. elegans VP596 Pgst-4::GFP/RFP ratio, acrylamide-induced, 24 h; 0.49% of 360,000 active; inhibition, % at 21.8 µM; AID 624304;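 active means interference check ratio from 0.5 to 1.5 plus GFP to RFP signal ratio inhibition reaching or exceeding a fixed threshold, cut at about 30% in these data, passing the limit was not always enough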
The depositor's hits bear a star; ! = not confirmed by another sample. Compounds with a hit are over-represented: about 2.5% of the library has one in this group of screens.

Results for O=C(Nc1cccc(-c2nc3ccccc3s2)c1)c1cc(-n2cnnc2)ccc1Cl ?
Cardio protect: 75.7*; hiPSC survival: -1.1; CRFR2-BP ag: -1.8; CRFR2-BP antag: 16.3; SKN-1 inh: 11.1

How did CC(C)N1CCc2c(sc(NC(=O)Cc3ccccc3)c2C(N)=O)C1 do in these assays?
Cardio protect: 14.5; TAG inh: -3.9; hiPSC survival: -1.5; CRFR2-BP ag: 3.4; CRFR2-BP antag: -49.2; SKN-1 inh: 6.2

What do the screens show for `O=C(NCCc1cccc(C(F)(F)F)c1)C1CCC(=O)N(CCc2cccc(F)c2)C1` (stereo unspecified)?
Cardio protect: -3.8; hiPSC survival: 0.1; CRFR2-BP ag: -2.4; CRFR2-BP antag: 37.7; SKN-1 inh: 2.0

Results for COC(=O)c1sc(-c2ccc(C(C)(C)C)cc2)cc1NC(=O)CSCC(=O)O ?
Cardio protect: -3.7; TAG inh: -8.8; hiPSC survival: 0.5; CRFR2-BP ag: 1.1; CRFR2-BP antag: 53.6*; SKN-1 inh: 2.4

What do the screens show for `CCc1nc2ccc(C(=O)NCC3CCCCC3)cn2c1N(C)Cc1nccs1`?
Cardio protect: 1.6; TAG inh: 11.4; hiPSC survival: -2.0; SKN-1 inh: 14.5

What do the screens show for `O=C1N/C(=C/c2ccc(N3CCCC3)cc2)C(=O)N1c1ccccc1`?
Cardio protect: -6.4; hiPSC survival: -2.4; CRFR2-BP ag: 20.8; CRFR2-BP antag: -25.4; SKN-1 inh: 4.6

What do the screens show for `N#CC1=C(N)SC(N)=C(C#N)C1Cc1ccccc1`?
Cardio protect: -1.0; hiPSC survival: -0.3; CRFR2-BP ag: 47.2; CRFR2-BP antag: -42.1; SKN-1 inh: 12.3

What do the screens show for `COc1cccc(NC(=S)NC(=O)Cc2ccc(Cl)cc2)c1`?
Cardio protect: -5.3; hiPSC survival: 1.1; CRFR2-BP ag: 67.9*; CRFR2-BP antag: -29.4; SKN-1 inh: 2.7

What do the screens show for `N#C/C(=C\c1ccc([N+](=O)[O-])o1)C(=O)Nc1ccc(F)cc1`?
Cardio protect: -20.2; TAG inh: 47.8; hiPSC survival: 2.1; CRFR2-BP ag: 10.0; CRFR2-BP antag: -29.5; SKN-1 inh: 35.4*

Results for CC1CC(C)CN(C(=O)C2CCN(S(=O)(=O)c3cccs3)CC2)C1 (stereo unspecified) ?
Cardio protect: 1.4; hiPSC survival: -0.7; CRFR2-BP ag: -0.5; CRFR2-BP antag: -10.7; SKN-1 inh: -3.6

Results for COc1cccc(C(=O)OCC(=O)c2ccc(Br)s2)c1OC ?
Cardio protect: -4.2; TAG inh: 6.3; hiPSC survival: -0.6; CRFR2-BP ag: -2.0; CRFR2-BP antag: 0.8; SKN-1 inh: -2.7

How did CCC(c1nnnn1Cc1ccc2c(c1)OCO2)N1CCN(c2ccccc2)CC1 (stereo unspecified) do in these assays?
Cardio protect: 17.2; TAG inh: -11.2; hiPSC survival: 1.5; CRFR2-BP ag: -1.0; CRFR2-BP antag: 5.6; SKN-1 inh: -2.2

How did OCCN1CCN(c2ncnc3c2c(-c2ccccc2)cn3-c2ccc(Br)cc2)CC1 do in these assays?
Cardio protect: 22.6; TAG inh: -3.8; hiPSC survival: 0.0; CRFR2-BP ag: -0.4; CRFR2-BP antag: 0.7; SKN-1 inh: -3.8

What do the screens show for `CC(C)(C)Cc1c(-c2cccc(Br)c2)nc2ccc(Br)cn12`?
Cardio protect: -2.5; hiPSC survival: -1.4; SKN-1 inh: 11.2

What do the screens show for `CC1CC(C)(C)CC2(C1)NC(=O)N(CC(=O)Nc1ccc3c(c1)OCO3)C2=O` (stereo unspecified)?
Cardio protect: -2.4; TAG inh: -1.4; hiPSC survival: -2.2; CRFR2-BP ag: -1.8; CRFR2-BP antag: 7.8; SKN-1 inh: 9.5

Results for CCOC(=O)c1ccc(OCC2NCCc3cc(OC)c(OC)cc32)cc1 (stereo unspecified) ?
Cardio protect: 3.4; hiPSC survival: -0.6; CRFR2-BP ag: 0.5; CRFR2-BP antag: -15.9; SKN-1 inh: 8.3

How did CCOC(=O)C[C@@H]1OC[C@H](Cc2ccccc2)N1S(=O)(=O)c1ccc(C)cc1 do in these assays?
SKN-1 inh: -4.3

What do the screens show for `COc1ccc2[nH]c(=O)c(CN(Cc3nnnn3Cc3ccc(F)cc3)CC3CCCO3)cc2c1` (stereo unspecified)?
Cardio protect: 32.3; TAG inh: 1.8; hiPSC survival: 1.0; CRFR2-BP ag: -1.7; CRFR2-BP antag: -1.7; SKN-1 inh: -7.3

How did CCOC(=O)Cc1n[nH]c(=O)c2ccccc12 do in these assays?
Cardio protect: 69.3*; TAG inh: -15.1; hiPSC survival: -1.1; CRFR2-BP ag: 0.1; CRFR2-BP antag: -2.1; SKN-1 inh: 4.3

Results for O=C(N/N=C1\CCCc2ccccc21)c1ccc([N+](=O)[O-])cc1Cl ?
Cardio protect: -3.1; TAG inh: -0.6; hiPSC survival: -2.6; CRFR2-BP ag: 0.2; CRFR2-BP antag: -35.4; SKN-1 inh: 12.7

What do the screens show for `Cc1ccc(C(=O)Nc2cccc(C(F)(F)F)c2)cc1NC(=O)c1csc(-c2ccncc2)n1`?
Cardio protect: 54.8*!; TAG inh: 11.6; hiPSC survival: -0.5; CRFR2-BP ag: 1.3; CRFR2-BP antag: 3.4; SKN-1 inh: 7.8

Results for O=C(COC(=O)c1ccncc1)Nc1ccccc1 ?
Cardio protect: 2.5; TAG inh: 7.6; hiPSC survival: -0.1; CRFR2-BP ag: 2.2; CRFR2-BP antag: 10.5; SKN-1 inh: 12.7

Results for Cc1c(C(C)NC(=O)c2cc(COc3cccc4cnccc34)on2)cnn1C (stereo unspecified) ?
Cardio protect: -14.8; hiPSC survival: -0.5; CRFR2-BP ag: 1.7; CRFR2-BP antag: 5.3; SKN-1 inh: 6.1

How did COc1ccc(C(=O)O)cc1NC(=S)NC(=O)c1ccc(-c2ccc(Cl)cc2)o1 do in these assays?
Cardio protect: -1.0; TAG inh: 28.6; hiPSC survival: 1.0; CRFR2-BP ag: -2.4; CRFR2-BP antag: 86.4*; SKN-1 inh: 14.0

Results for Cn1c(C(=O)NCc2cccs2)cc2c(=O)n(C)c3ccccc3c21 ?
Cardio protect: 68.4*; TAG inh: -3.3; hiPSC survival: -1.0; CRFR2-BP ag: 1.4; CRFR2-BP antag: 8.1; SKN-1 inh: -3.8

Results for CCOc1ccc(OCCSc2nc(N)cc(=O)[nH]2)cc1 ?
Cardio protect: -10.1; TAG inh: -2.5; hiPSC survival: -0.2; CRFR2-BP ag: 2.3; CRFR2-BP antag: 58.6*; SKN-1 inh: -7.0

What do the screens show for `Cc1cc(Br)cn2c(Cc3ccsc3)c(-c3ccccc3)nc12`?
Cardio protect: 4.1; hiPSC survival: -2.0; SKN-1 inh: 36.5*

What do the screens show for `Cc1cc2[nH]c(=O)c3ccccc3n2n1`?
Cardio protect: 77.0*; TAG inh: 13.5; hiPSC survival: -1.8; CRFR2-BP ag: 1.0; CRFR2-BP antag: 2.9; SKN-1 inh: -12.6

What do the screens show for `COc1cc2sc(-c3ccc(S(C)(=O)=O)cc3)c(C#CCO)c2cc1OC`?
Cardio protect: 53.3*; TAG inh: -11.8; hiPSC survival: -1.2; CRFR2-BP ag: -0.3; CRFR2-BP antag: 1.9; SKN-1 inh: -6.3
